# The campaign covered roughly 310,000 compounds. About 2,200 (0.71%) showed an effect of 50% or more. The effect is printed as a negative number. The sample as a whole holds a higher share of strong results than the screen did.
# Target: human ether-à-go-go-related gene (hERG) potassium channel (human, UniProt Q12809)
# Experiment: primary screen, population patch clamp on CHO cells stably expressing hERG; higher = less effect of the substance
# Sequence of human ether-à-go-go-related gene (hERG) potassium channel (Q12809 whole entry, looked up): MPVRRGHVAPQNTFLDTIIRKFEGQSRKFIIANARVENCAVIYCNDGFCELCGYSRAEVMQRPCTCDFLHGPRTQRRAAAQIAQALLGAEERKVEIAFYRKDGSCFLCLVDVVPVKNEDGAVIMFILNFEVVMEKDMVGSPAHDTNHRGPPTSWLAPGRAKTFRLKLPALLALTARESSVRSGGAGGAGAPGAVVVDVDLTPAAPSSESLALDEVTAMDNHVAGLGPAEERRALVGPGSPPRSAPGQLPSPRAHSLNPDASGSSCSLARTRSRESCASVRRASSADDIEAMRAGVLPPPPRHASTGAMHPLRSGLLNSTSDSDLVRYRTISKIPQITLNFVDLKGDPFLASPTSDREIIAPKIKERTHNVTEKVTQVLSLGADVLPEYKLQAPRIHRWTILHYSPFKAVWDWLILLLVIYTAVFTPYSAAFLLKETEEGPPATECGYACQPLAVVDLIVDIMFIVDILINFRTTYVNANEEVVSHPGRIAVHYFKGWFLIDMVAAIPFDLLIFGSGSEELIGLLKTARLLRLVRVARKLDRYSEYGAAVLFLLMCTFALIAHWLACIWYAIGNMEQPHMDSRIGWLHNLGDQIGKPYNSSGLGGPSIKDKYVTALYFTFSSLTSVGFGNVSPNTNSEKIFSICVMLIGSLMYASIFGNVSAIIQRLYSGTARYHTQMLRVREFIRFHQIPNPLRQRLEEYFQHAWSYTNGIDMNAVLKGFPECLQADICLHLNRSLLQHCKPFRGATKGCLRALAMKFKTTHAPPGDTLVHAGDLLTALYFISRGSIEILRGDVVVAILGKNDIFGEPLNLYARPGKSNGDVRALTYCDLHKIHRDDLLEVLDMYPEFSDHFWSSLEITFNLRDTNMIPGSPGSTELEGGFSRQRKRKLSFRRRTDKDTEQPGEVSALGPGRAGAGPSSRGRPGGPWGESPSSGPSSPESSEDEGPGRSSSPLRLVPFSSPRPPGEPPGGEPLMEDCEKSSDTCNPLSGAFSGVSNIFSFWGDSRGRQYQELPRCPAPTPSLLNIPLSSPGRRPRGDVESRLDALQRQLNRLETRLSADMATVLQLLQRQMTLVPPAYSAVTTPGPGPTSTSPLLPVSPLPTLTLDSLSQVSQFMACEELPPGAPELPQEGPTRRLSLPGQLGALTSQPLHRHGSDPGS
row,Structure (SMILES),"hERG current change (%, negative = inhibition) at 1uM [%]"
1,O=C(Nc1ccnn1C1CCN(Cc2ccccc2OCCO)CC1)c1cccc(F)c1,-6.97
2,CCc1cc2c(N3CCCCC3)ncnc2s1.Cl,5.54
3,Cc1ccc(CCNC(=O)c2ccc3nc4ccccc4c(=O)n3c2)cc1,14.3
4,Cc1ccc(C(=O)N/C(=C\c2cn(S(=O)(=O)N(C)C)c3ccccc23)C(=O)N2CCCC2)cc1,16
5,CCOC(=O)C1CCCN(C(=O)c2cc(-c3ccccc3)on2)C1 (stereo not shown),3.94
6,Cc1cccn2c(=O)nc(SCC(=O)N3CCC(Cc4ccccc4)CC3)nc12,-69.2
7,CCCC(=O)OC(C(=O)Nc1cc(C(F)(F)F)ccc1Cl)c1ccccc1 (stereo not shown),5.1
8,O=[N+]([O-])c1cc(C(F)(F)F)cc([N+](=O)[O-])c1NN=C1CCCCC1,9.66
9,CC1CCC(C(C)C)C(OC(=O)Cn2c(-c3ccc(F)cc3)[n+](C)c3ccccc32)C1.[Cl-] (stereo not shown),-53.9
10,Cc1cc(C)cc(N2C(=O)NC(=O)/C(=C\c3cccn3-c3ccccc3)C2=O)c1,-0.0202
11,COc1ccc(-c2csc(N3C(=O)C4C5c6ccccc6C(c6ccccc65)C4C3=O)n2)cc1 (stereo not shown),11.9
12,CNC(=S)Nc1ccc(C(N)=O)cc1,10.2
13,O=S(=O)(NCC(c1cccnc1)N1CCN(Cc2ccccc2)CC1)c1ccccc1 (stereo not shown),-52.4
14,O=C(c1cc([N+](=O)[O-])ccc1N1CCCCC1)N1CCCCC1,-6.51
15,COc1ccc(Br)cc1C(=O)Nc1ccccc1N1CCN(C(=O)c2ccccc2)CC1,7.55
16,O=C(NNC(=O)c1ccc(Cl)c(S(=O)(=O)Nc2ccc(Cl)cc2)c1)c1ccc(=O)[nH]c1,14.5
17,COC(=O)c1sccc1NC(=O)Nc1cccc(F)c1,9.69
18,CN1CCN(S(=O)(=O)c2cccc(C(=O)Oc3cccc(C#N)c3)c2)CC1,11.8
19,O=S(=O)(Nc1cc(F)ccc1F)c1cccc2nsnc12,14.5
20,O=C(CN1CCN(C(=O)c2ccccc2)CC1)Nc1ccc(Br)cn1,-72.1

row,Structure (SMILES),"hERG current change (%, negative = inhibition) at 1uM [%]"
1,O=C(c1ccc2c(=O)n(Cc3ccccc3Cl)c(=S)[nH]c2c1)N1CCOCC1,13
2,C=CCN(CC=C)CCOc1ccccc1[N+](=O)[O-].O=C(O)C(=O)O,1.55
3,C/C=C(\C)C(=O)NCCN1C2=NC[C@H](C(C)C)N2C[C@@H]1Cc1ccc(OC)cc1,-46.6
4,Cc1ccc(CNS(=O)(=O)c2ccc3c(c2)N(C)CCO3)cc1,17.8
5,COc1ccc(C(=O)C2CCCN(Cc3cccn3-c3nccs3)C2)cc1OC (stereo not shown),-90.2
6,CCCN1C2CCCC1CC(NC(=S)Nc1cc(C)ccc1C)C2 (stereo not shown),8.55
7,CCOC(=O)c1c(NC(=S)Nc2ccccc2)sc2c1CCCCC2,12.8
8,O=C(Nc1ccc2c(c1)OCO2)C1CCN(C(=O)c2ccc(Cl)cc2)CC1,-59.6
9,CC(C)(C)c1nc(NCC2CCCO2)c2nnn(Cc3ccccc3)c2n1 (stereo not shown),13.9
10,COC(=O)CN1C(=O)[C@H]2[C@@H](C3CC3)N3C(=O)CN(Cc4ccc(-c5ccccc5)cc4)C(=O)[C@@]3(Cc3ccccc3)[C@H]2C1=O,15.6
11,COc1cccc(N2CC(C(=O)N3CCC4(CC3)CC(=O)c3ccccc3O4)CC2=O)c1 (stereo not shown),3.79
12,Cc1ccccc1CNC1CCCCC1.Cl,2.15
13,NC(=O)CN1C(=O)NC2(CCCc3sccc32)C1=O (stereo not shown),17
14,N/C(=N\N=C\c1ccc(O)cc1O)N[N+](=O)[O-],8.72
15,O=C(CSc1nc(=O)n2ccccc2n1)N1CCC(Cc2ccccc2)CC1,-27.4
16,COC(=O)c1ccc(C(=O)NC2CC(C)(C)Cc3c2cnn3-c2ccc(F)cc2)nc1 (stereo not shown),-0.769
17,O=c1ccc(-c2nc3cc(Cl)ccc3n2Cc2ccccc2)c[nH]1,-45
18,O=C(CNC(=O)/C(=C\c1ccccc1)NC(=O)c1ccc(Br)cc1)OCc1ccccc1,-68.1
19,COC(=O)c1ccc(NC(=O)CCN2CCCCC2)cc1.Cl,-51
20,CC(C)(C)c1ccc(CN2C(=O)c3ccccc3S2(=O)=O)cc1,15.7

row,Structure (SMILES),"hERG current change (%, negative = inhibition) at 1uM [%]"
1,Cc1ccc(-c2cc(C(F)(F)F)n3nc(C(=O)Nc4ccon4)cc3n2)cc1C,7.99
2,Cc1ccc(NC(=O)/C(=C/c2cccs2)NC(=O)c2ccco2)cc1,17
3,Cc1ccc2c(c1)c1c(c(=O)n(-c3ccccc3C)c(=O)n1CC(=O)NCC1CCCO1)n2C (stereo not shown),0.188
4,O=C(Cc1csc(NC(=O)Nc2cccc(Cl)c2)n1)NCc1cccnc1,-44.2
5,c1ccc2c(c1)OCCOCCOCCOCCOCCOc1ccccc1OCCOCCOCCO2,-8.98
6,COc1ccc(NC(=O)N2CCC(Cc3ccccc3)CC2)cc1,6.74
7,CCc1cc(C(c2ccc(F)cc2)N2CCOCC2)c(NC(=O)c2ccccc2)s1 (stereo not shown),11.2
8,CCn1cc(C(=O)N2CCC3(CC2)OCCO3)c(=O)c2cc(S(=O)(=O)N3CCCC3)ccc21,15.9
9,O=C(CSc1nnc(-c2ccco2)o1)N1c2ccccc2CCc2ccccc21,9.21
10,Cn1c(C(=O)c2ccccc2[N+](=O)[O-])nc2ccccc21,-9.27
11,CCCCN1CCC(COC(=O)c2cc(Cl)c(N)c3c2OCCO3)CC1.Cl,-23.9
12,COc1cc(/C=N/Nc2nn3cnnc3c3ccccc23)ccc1O,20.3
13,CCOC(=O)C1(CCOc2ccccc2)CCN(Cc2cccc(OC)c2)CC1,-24.4
14,CCCCN(C)C(=S)Nc1ccc2nc(N3CCN(CC)CC3)cc(C)c2c1,-46.4
15,CCOC(=O)C1(CCOc2ccccc2)CCN(Cc2cccc(OC)c2O)CC1,-54.1
16,O=S(=O)(CCc1nnc(-c2ccc(Br)cc2)o1)c1ccc(Cl)cc1,6.04
17,CC(C)CCN1CCN(CC#Cc2ccccc2)CC1CCO (stereo not shown),4.3
18,CCCCN(C)CCCNC(=O)C1CCC(CNS(=O)(=O)c2c(C)cc(C)cc2C)CC1 (stereo not shown),-76.3

# From article PMC4336329 (PLoS ONE, 2015)
